From PubChem BioAssay
Activity calls are given as the source filed them. Unless noted, no rule for the calls is given here.

What was measured:
[1] = anti-His antibody binders, primary screen, artefact control for SMM control protein annotation, biochemical, small-molecule microarray, 635 nm fluorescence (AID 1128); conditions: anti-His Alexa647 antibody binding, higher = more signal;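 also: score merges feature fluorescence with signal-to-noise for each printed compound spot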
[2] = test system: Human papillomavirus type 1a E7 protein (residues 1-88); assay: HPV1a E7 small-molecule binders, primary screen, biochemical, small-molecule microarray, residues 1-88, 635 nm (AID 1129); conditions: small-molecule microarray binding, fluorescence 635 nm; higher = more signal
[3] = target: Focal adhesion kinase 1 (Homo sapiens) (UniProt Q05397); assay: small-molecule microarray binders of FAK, primary screen, biochemical, 635/667 nm fluorescence, BSA, DTT (AID 1130); conditions: PTK2 binding, 635 nm fluorescence, higher = more signal;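 also: composite of spot emission at 667 nm and signal to noise over triplicate slides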
Chain of Focal adhesion kinase 1 (Homo sapiens) (Q05397 whole entry, looked up): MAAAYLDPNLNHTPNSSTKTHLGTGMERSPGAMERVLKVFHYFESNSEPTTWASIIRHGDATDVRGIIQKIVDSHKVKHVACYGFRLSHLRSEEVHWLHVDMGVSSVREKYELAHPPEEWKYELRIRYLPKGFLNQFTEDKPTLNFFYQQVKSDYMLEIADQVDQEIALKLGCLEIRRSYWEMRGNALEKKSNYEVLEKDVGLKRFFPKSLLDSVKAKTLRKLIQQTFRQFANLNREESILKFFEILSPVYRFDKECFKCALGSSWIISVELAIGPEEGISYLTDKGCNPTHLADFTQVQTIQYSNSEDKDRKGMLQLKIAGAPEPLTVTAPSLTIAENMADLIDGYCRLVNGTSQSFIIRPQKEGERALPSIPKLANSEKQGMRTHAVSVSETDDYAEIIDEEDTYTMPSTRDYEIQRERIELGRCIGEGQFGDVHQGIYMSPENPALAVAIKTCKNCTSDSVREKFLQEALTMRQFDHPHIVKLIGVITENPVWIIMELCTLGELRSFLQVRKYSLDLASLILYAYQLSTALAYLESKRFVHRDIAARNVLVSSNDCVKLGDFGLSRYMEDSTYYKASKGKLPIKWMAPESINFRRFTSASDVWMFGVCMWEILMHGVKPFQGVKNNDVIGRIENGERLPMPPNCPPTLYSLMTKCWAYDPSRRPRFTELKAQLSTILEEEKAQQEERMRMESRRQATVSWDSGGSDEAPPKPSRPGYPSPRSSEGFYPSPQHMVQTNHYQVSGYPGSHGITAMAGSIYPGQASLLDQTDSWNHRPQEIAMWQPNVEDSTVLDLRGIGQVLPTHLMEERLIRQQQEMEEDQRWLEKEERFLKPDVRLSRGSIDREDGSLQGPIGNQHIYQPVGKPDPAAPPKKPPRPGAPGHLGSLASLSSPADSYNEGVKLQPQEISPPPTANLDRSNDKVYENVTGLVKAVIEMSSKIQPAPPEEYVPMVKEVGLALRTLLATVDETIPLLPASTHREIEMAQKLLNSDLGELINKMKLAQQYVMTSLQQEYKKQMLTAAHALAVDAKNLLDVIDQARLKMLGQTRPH

[4] = test system: Fibrinogen (Alexa647-labelled); assay: fibrinogen binders on compound microarrays, profiling panel, artefact control for SMM control-protein annotation, biochemical, small-molecule microarray, 635/667 nm fluorescence (AID 1131); conditions: fibrinogen-A647 binding fluorescence, higher = more signal;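 also: z-score merges 667 nm fluorescence with per-spot signal-to-noise over triplicate slides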
[5] = target: Follistatin (Homo sapiens) (UniProt P19883); assay: follistatin binders on small-molecule microarrays, primary screen, biochemical, small-molecule microarray, 635/667 nm fluorescence (AID 1132); conditions: FST binding, 635 nm fluorescence, higher = more signal
Chain of Follistatin (Homo sapiens) (P19883 whole entry, looked up): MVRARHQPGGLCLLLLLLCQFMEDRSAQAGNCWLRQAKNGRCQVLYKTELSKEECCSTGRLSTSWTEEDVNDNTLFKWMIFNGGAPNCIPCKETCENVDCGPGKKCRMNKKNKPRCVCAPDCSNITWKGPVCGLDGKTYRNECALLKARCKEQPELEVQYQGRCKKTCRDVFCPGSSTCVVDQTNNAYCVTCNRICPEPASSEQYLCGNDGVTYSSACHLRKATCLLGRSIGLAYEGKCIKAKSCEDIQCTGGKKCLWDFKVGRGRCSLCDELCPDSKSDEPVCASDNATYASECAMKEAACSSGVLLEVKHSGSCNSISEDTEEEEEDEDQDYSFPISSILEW

[6] = target: Fibroblast growth factor 2 (Homo sapiens) (UniProt P09038); assay: FGF2 binders on small-molecule microarrays, primary screen, biochemical, small-molecule microarray, 635/667 nm fluorescence (AID 1133); conditions: small-molecule microarray binding, FGF2, fluorescence 635/667; higher = more signal
Chain of Fibroblast growth factor 2 (Homo sapiens) (P09038 whole entry, looked up): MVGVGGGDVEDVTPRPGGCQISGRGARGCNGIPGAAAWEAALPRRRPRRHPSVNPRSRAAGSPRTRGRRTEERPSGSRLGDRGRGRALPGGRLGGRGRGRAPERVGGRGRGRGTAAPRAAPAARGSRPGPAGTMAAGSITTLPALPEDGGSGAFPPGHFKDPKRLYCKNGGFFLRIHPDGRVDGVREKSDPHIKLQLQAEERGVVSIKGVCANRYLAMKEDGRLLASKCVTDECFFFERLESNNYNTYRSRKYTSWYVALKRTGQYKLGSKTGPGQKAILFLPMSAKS

[7] = mitochondrial membrane potential change in A549 cells, profiling panel, cell-based, JC-1 fluorescence, basal, 24 h, 100 nL (AID 1138); conditions: higher = more signal;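 also: A549 lung adenocarcinoma cells under basal conditions with no added stimulus; test concentration not given here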
Lefty1 = Lefty1 binders on small-molecule microarrays, primary screen, biochemical, small-molecule microarray, 635/667 nm fluorescence (AID 1139); conditions: small-molecule microarray binding, fluorescence 635/667; higher = more signal
[8] = test system: wheat germ agglutinin (Triticum aestivum), Alexa647-labelled; assay: wheat germ agglutinin binders on compound microarrays, profiling panel, artefact control for SMM control-protein annotation, biochemical, small-molecule microarray, 635/667 nm fluorescence (AID 1140); conditions: WGA-A647 binding, 635 nm fluorescence, higher = more signal;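 also: score merges 667 nm feature emission with signal to noise over triplicate slides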
[9] = target: Luciferin 4-monooxygenase (Photinus pyralis) (UniProt P08659); assay: firefly luciferase enzyme inhibitors, primary screen, biochemical, luminescence, purified enzyme, 2006 set (AID 1141); conditions: SteadyGlo luminescence, 30 min, higher = more signal, called active from +8 up or from −8 down;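 also: cell-free assay with purified firefly luciferase at 100 ng per well in PBS; test concentration not given here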
Chain of Luciferin 4-monooxygenase (Photinus pyralis) (P08659 whole entry, looked up): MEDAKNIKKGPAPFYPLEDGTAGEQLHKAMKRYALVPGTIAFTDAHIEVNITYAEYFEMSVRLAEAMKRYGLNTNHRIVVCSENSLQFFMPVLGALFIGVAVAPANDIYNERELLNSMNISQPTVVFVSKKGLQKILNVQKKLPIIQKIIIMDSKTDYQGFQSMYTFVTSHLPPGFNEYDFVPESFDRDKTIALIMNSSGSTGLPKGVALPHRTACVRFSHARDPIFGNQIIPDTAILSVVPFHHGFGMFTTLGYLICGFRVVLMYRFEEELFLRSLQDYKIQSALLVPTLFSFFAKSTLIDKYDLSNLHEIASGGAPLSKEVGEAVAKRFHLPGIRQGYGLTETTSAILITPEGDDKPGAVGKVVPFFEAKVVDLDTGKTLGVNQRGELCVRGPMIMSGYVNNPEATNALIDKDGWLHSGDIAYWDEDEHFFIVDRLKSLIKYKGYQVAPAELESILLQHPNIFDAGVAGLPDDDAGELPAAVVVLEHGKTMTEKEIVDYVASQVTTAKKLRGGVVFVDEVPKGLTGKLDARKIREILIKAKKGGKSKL

[10] = test system: Wnt5a (protein binding on small-molecule microarray); assay: Wnt5a binders on small-molecule microarray, primary screen, biophysical, 635/667 nm fluorescence (AID 1142); conditions: 635 nm fluorescence, higher = more signal;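 also: fluorescence read at 667 nm with signal to noise per printed feature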
[11] = cell viability in Huh7 cells, primary screen, cytotoxicity control for HCV replication inhibitor project, CellTiter-Glo luminescence, basal, 48 h (AID 1143); conditions: Huh7 HCV replicon, higher = more signal, called active from +8 up or from −8 down;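 also: Huh7 hepatoma cells carrying a hepatitis C replication reporter with no stimulus; test concentration not given here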
[12] = P. aeruginosa biofilm formation inhibitors, primary screen, PAO1 strain, BacTiter-Glo luminescence, LB-PBS (AID 1144); conditions: 12 h, higher = more signal
[13] = CREB reporter modulators without forskolin, primary screen, cell-based, PC12, CRE-LacZ reporter, unstimulated (AID 1145); conditions: no forskolin, luminescence, 4.5 h, higher = more signal, called active from +8 up or from −8 down
[14] = CREB reporter modulators under forskolin, primary screen, cell-based, PC12, CRE-LacZ reporter, forskolin-stimulated (AID 1146); conditions: luminescence, 4.5 h, higher = more signal, called active from +8 up or from −8 down;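 also: PC12 cells with 6xCRE LacZ reporter stimulated by forskolin 10 µM; beta-galactosidase reporter signal reflecting CREB driven transcription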
[15] = target: Streptavidin (Streptomyces avidinii) (UniProt P22629); assay: streptavidin binders on small-molecule microarray, primary screen, artefact control for SMM compound annotation, biophysical, 635/667 nm fluorescence (AID 1147); conditions: streptavidin binding, higher = more signal;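 also: signal reflects streptavidin binding to arrayed compounds as a control protein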
Chain of Streptavidin (Streptomyces avidinii) (P22629 whole entry, looked up): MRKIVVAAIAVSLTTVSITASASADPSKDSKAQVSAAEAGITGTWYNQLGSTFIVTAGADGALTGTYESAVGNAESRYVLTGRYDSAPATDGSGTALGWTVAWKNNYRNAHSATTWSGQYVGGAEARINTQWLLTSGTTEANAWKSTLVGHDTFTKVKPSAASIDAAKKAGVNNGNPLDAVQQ

[16] = small-molecule binders of probe aInhba, primary screen, biochemical, small-molecule microarray, 635/667 nm fluorescence (AID 1148); conditions: higher = more signal;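 also: score merges 667nm spot fluorescence with signal-to-noise for antibody binding to printed compounds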
Torsin-1A (Homo sapiens) [17] = target: Torsin-1A (Homo sapiens) (UniProt O14656); assay: torsin A binders from cell lysate, primary screen, small-molecule microarray, wild-type, 635/667 nm (AID 1149); conditions: COS7 hTOR1A-WT lysate, 635 nm fluorescence, higher = more signal
Chain of Torsin-1A (Homo sapiens) (O14656 whole entry, looked up): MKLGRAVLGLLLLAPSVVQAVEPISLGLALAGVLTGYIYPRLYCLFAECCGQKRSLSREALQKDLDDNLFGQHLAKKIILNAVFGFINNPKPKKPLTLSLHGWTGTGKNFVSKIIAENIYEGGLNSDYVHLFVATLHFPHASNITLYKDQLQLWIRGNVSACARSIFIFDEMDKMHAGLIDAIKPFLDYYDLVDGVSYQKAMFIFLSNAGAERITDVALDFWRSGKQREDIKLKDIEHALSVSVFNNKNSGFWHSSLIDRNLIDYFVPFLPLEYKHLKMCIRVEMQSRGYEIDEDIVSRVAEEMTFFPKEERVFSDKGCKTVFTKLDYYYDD

Torsin-1A (Homo sapiens) [18] = target: Torsin-1A (Homo sapiens) (UniProt O14656); assay: small-molecule binders of mutant TOR1A in lysate, primary screen, cell lysate, small-molecule microarray, COS7 lysate, 635/667 nm fluorescence (AID 1150); conditions: COS7 hTOR1A mutant lysate, 635 nm fluorescence, higher = more signal;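 also: score pools 667 nm emission and signal to noise measuring lysate protein binding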
[19] = test system: Sonic hedgehog protein (Shh); assay: small-molecule binders of Shh protein, primary screen, biochemical, small-molecule microarray, 635/667 nm fluorescence (AID 1151); conditions: small-molecule microarray binding, 635 nm fluorescence; higher = more signal;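 also: Shh protein binding to compounds spotted on small-molecule microarray slides; score combines spot fluorescence intensity with signal-to-noise across triplicate slides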

Row | SMILES | composite z-score [1] | composite z-score [2] | composite z-score [3] | composite z-score [4] | composite z-score [5] | composite z-score [6] | z-score [7] | composite z-score (Lefty1) | composite z-score [8] | z-score [9] | composite z-score [10] | z-score [11] | z-score [12] | z-score [13] | z-score [14] | composite z-score [15] | composite z-score [16] | composite z-score (Torsin-1A (Homo sapiens) [17]) | composite z-score (Torsin-1A (Homo sapiens) [18]) | composite z-score [19]
1 | O=C1[C@H]2[C@H]3[C@H](O)[C@H](O)CC(=NO[C@@H]4O[C@H](CO)[C@@H](O)[C@H](O)[C@H]4O)[C@H]3CC[C@H]2C(=O)N1Cc1ccccc1 | 0.0948 | 0.768 | 0.0406 | -0.187 | -0.179 | 0.389 | -0.252 | 0.358 | -0.0816 | 0.589 (inactive) | 0.927 | -0.871 (inactive) | 0.641 (inactive) | -0.474 (inactive) | -0.0615 (inactive) | 0.001 | -0.0736 | 0.717 | 0.0309 | 0.439
2 | Cc1ccc(C2CC=C(C(=O)O)CN2S(=O)(=O)c2ccc(C)cc2)cc1 (stereo not given) | 1.26 | 1.17 | 0.286 | 0.566 | 0.158 | 0.0208 | -1.23 | 0.0504 | 0.718 | 1.64 (inactive) | 0.212 | 0.0273 (inactive) | -0.119 (inactive) | -0.378 (inactive) | 0.707 (inactive) | 0.169 | -0.024 | 0.427 | 0.426 | -0.065
3 | COCCOC(=O)N1C(=O)[C@@]2(c3ccccc31)[C@H](C(N)=O)[C@H]1C(=O)O[C@H](c3ccccc3)[C@H](c3ccccc3)N1[C@@H]2c1ccccc1OCCO | 2.57 | 1.08 | 0.29 | 0.882 | 1.3 | 0.894 | 0.431 | 0.533 | 0.98 | -1.25 (inactive) | 0.491 | -4.01 (inactive) | 1.67 (inactive) | 0.362 (inactive) | 0.406 (inactive) | 0.662 | 0.126 | 0.918 | 0.815 | 1.19
4 | COCCCNC(=O)[C@@]1(Sc2ccc(C)cc2)CC(=O)N(Cc2ccccc2)[C@@H]1c1ccc(CO)cc1I | 0.101 | 0.264 | -0.303 | -0.154 | -0.191 | -0.376 | 1.63 | -1.13 | -0.308 | -0.848 (inactive) | 0.129 | -1.25 (inactive) | 0.501 (inactive) | -0.232 (inactive) | 1.48 (inactive) | -0.684 | 0.106 | 0.234 | 0.0773 | -0.772
5 | CCCNC(=O)[C@@H]1c2ccccc2C(=O)N(c2ccc(C)cn2)[C@H]1c1ccc(CO)cc1 | 0.63 | -0.38 | 0.14 | -0.367 | 0.316 | 0.398 | -0.307 | -0.981 | -0.273 | 0.544 (inactive) | -0.108 | 0.62 (inactive) | 0.242 (inactive) | -0.412 (inactive) | 0.538 (inactive) | -0.372 | -0.108 | -0.291 | -0.397 | -0.013
